The target of assay [1] is bovine Estrogen Receptor (ER), ESR1 (gene 407238) (UniProt P49884). The experiment in a line: NVS_NR_bER: NovaScreen (NVS) Nuclear Receptor Binding Assay for bovine Estrogen Receptor (ER) (AID 2283345).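 Further: actives lower the bound radioligand count which means they displace the ER ligand.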 The method, boiled down: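 Bovine uterine membranes; tritiated or iodinated radioligand; competitive displacement; 18 h; scintillation read; DMSO negative control; 25 uM duplicates, then concentration series for actives.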
Sequence of bovine Estrogen Receptor (ER), ESR1 (gene 407238) (P49884 whole entry, looked up): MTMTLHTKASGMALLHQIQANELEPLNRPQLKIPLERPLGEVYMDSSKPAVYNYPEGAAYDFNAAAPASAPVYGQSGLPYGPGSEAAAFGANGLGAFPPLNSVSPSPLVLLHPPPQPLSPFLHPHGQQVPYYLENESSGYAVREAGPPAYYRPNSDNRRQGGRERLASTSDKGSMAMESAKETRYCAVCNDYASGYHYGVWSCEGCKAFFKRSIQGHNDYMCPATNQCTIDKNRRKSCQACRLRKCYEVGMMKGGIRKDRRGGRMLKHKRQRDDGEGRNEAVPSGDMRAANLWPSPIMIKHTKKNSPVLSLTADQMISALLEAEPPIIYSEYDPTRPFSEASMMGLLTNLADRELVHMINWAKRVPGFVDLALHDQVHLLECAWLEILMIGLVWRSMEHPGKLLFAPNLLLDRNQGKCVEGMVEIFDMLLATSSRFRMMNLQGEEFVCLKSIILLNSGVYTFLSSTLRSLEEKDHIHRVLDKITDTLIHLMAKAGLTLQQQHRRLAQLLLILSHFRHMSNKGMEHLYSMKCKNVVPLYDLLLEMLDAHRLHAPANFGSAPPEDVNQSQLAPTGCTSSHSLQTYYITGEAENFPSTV

In assay [2] the target is Estrogen receptor (Homo sapiens) (UniProt P03372). Kind of assay: NVS_NR_hER: NovaScreen (NVS) Nuclear Receptor Binding Assay for human Estrogen Receptor (ER) (AID 2283348). The gist of the method: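 MCF7-derived receptor extract, radiolabelled ligand, competitive displacement. Read: scintillation counts at 18 h. DMSO = negative control/baseline. Primary 25 uM duplicate; follow-up concentration–response.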
Sequence of Estrogen receptor (Homo sapiens) (P03372 whole entry, looked up): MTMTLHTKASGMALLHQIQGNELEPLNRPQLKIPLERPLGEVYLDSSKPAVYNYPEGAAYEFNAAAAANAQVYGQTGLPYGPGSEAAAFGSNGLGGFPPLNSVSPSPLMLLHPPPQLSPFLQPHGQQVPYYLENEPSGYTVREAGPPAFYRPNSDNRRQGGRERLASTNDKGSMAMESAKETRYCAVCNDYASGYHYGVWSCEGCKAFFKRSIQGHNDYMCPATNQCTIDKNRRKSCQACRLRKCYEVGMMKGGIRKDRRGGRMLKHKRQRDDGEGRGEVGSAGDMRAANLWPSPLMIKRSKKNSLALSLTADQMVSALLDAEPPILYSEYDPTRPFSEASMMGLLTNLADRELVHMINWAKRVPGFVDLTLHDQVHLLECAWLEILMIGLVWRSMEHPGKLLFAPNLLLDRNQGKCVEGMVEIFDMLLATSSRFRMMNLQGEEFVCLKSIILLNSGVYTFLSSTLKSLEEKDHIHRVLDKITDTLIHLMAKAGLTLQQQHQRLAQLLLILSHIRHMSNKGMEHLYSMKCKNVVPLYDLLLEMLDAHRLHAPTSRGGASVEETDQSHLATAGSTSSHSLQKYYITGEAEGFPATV

Assay [3] deals with rat Peripheral-type Benzodiazepine Receptor (PBR), Tspo (gene 24230) (UniProt P16257). The experiment in a line: NVS_MP_rPBR: NovaScreen (NVS) Membrane Protein Assay for rat Peripheral-type Benzodiazepine Receptor (PBR) (AID 2283335). The gist of the method: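 Single-concentration duplicate screening at 25 uM preceded concentration-series retesting of actives. Binding of a specific radioligand to rat kidney membrane PBR was read by filtration radiodetection after 1 h, with plate-wise positive and negative controls.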
Sequence of rat Peripheral-type Benzodiazepine Receptor (PBR), Tspo (gene 24230) (P16257 whole entry, looked up): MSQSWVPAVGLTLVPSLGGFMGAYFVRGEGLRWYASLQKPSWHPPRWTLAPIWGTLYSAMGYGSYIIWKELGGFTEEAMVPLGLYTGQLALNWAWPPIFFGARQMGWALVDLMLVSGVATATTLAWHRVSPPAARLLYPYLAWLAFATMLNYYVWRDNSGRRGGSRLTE

Assay [4] is described as follows: NVS_IC_rCaBTZCHL: NovaScreen (NVS) Ion Channel Assay for Calcium Channel, Type L, Benzothiazepine Site (CaBTZCHL) (AID 2283337). The gist of the method: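 Rat cortical membrane preparation, cell-free. Radioligand displaced by test chemical; 1.5 h incubation; filtration, scintillation count. DMSO = negative control/baseline. Primary: duplicate, 25 uM; secondary: concentration series.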

Results on 18 molecules are retold here after PubChem BioAssay (EPA / NIEHS).

The term AC50 denotes the concentration giving half of the maximal activity seen.

Results filed as inconclusive are left out. A structure can be active in one record and inactive in another. Calls of active or inactive are those of the source. How the source made its calls: active means hit-call score of the fitted dose curve at least 0.9, where 1 is the maximum; inconclusive means response in the unintended direction; inactive means score below 0.9.

With `COc1ccc(-c2coc3cc(O)cc(O)c3c2=O)cc1`, the AC50 was 14.6 µM (active) in assay [1] and 0.642 µM (active) in assay [2].

For `Oc1ccc(/C=C/c2cc(O)cc(O)c2)cc1`, the call in assay [3] and in assay [2] was inactive. Moreover, the AC50 is 25 µM (active) in assay [1] and 2.52 µM (active) in assay [2].

As to `CC(=O)OCc1ccccc1`, the molecule was called inactive in assay [1] and in assay [2].

For `N#Cc1ccc(C(c2ccc(C#N)cc2)n2cncn2)cc1`, the AC50 in assay [3] is 6.92 µM (active). Also, in assay [2], the molecule was classed as inactive.

As to `CC(C)(C)C1CCC(=O)CC1`, the AC50 in assay [1] is 25 µM (active).

For `CCOC(=O)C1=NN(c2ccc(Cl)cc2Cl)C(C)(C(=O)OCC)C1` (stereo not drawn), the AC50 in assay [3] was 9.42 µM (active).

`Nc1ccnc(=O)[nH]1`: the outcome in assay [4] was inactive.

Consider `CCCCCCOC(=O)CCCCC(=O)OCCCCCC`, for which the outcome in assay [4] was inactive.

On to `CCCCCCCCCCCCc1ccc(O)cc1`, for which the AC50 in assay [1] is 10.7 µM (active); in assay [2] it was 11 µM (active).

Regarding `CCCCOC(=O)CCC(C)=O`, the molecule was called inactive in assay [2].

As to `CCCCC/C=C\C/C=C\CCCCCCCC(=O)O`, the results for the concentration at half-maximal activity (AC50) in assay [3] and in assay [2] were 5.8 µM (active) and 25 µM (active), respectively. In addition, the outcome in assay [1] was inactive.

Regarding `CC(C)(c1ccccc1)c1ccc(Nc2ccc(C(C)(C)c3ccccc3)cc2)cc1`, the call in assay [1] and in assay [2] was inactive.

Turning to `O=C(O)C1CCC(C(=O)O)CC1` (stereo not drawn), the result in assay [1] was inactive.

For `N#Cc1ccc(C2CCCc3cncn32)cc1` (stereo not drawn), the call in assay [1] was inactive. Moreover, the AC50 in assay [2] is 4.33 µM (active).

As to `O=C(O)c1cc(O)c2ccccc2c1O`, the AC50 in assay [3] was 13.6 µM (active). The call in assay [1] was inactive.

As to `O=S(=O)(O)c1ccc(Nc2nc(Nc3ccc(C=Cc4ccc(Nc5nc(Nc6ccc(S(=O)(=O)O)cc6)nc(N(CCO)CCO)n5)cc4S(=O)(=O)O)c(S(=O)(=O)O)c3)nc(N(CCO)CCO)n2)cc1`, the outcome in assay [1] and in assay [2] was inactive.

For `CC(C)=CCCC(C)=CC#N`, the molecule was called inactive in assay [1] and in assay [2].

For the molecule `CC(C)c1ccc(O)c(C(C)C)c1`, the result in assay [1] and in assay [2] was inactive.
